This is an account of results in PubChem BioAssay (NCI).

Common to all, as to assay: NCI-60 one-dose screen, 48 h (100 = growth as untreated, 0 = no growth, -100 = all killed)
Holding throughout (settings): 10 µM unless noted

The subject of experiment [1] is NCI-H23 lung.
The subject of experiment [2] is NCI-H226 lung.
Experiment [3] has as its system NCI-H322M lung.
Experiment [4] relates to HOP-62 NSCLC.
Experiment [5] has as its system NCI-H460 lung.
Experiment [6] relates to HOP-92 NSCLC.
In experiment [7] the test system is NCI-H522 lung.
The test system of experiment [8] is 786-0 renal.
In experiment [9] the test system is COLO 205 colon.
The test system of experiment [10] is A549/ATCC NSCLC.

About 83,000 compounds went through this panel and 20% of them were active in at least one assay; those are over-represented in the sample as a whole.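 Growth was measured after 48 h exposure to one concentration of compound in 96-well plates. Values under 10 count as active.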 Unmarked numbers belong to inactive results. Active and inactive are the calls of the source.

As to `CCOC(=O)C1=C(C)NC(=O)NC1c1ccc(OCC(=O)N/N=C/c2ccc(Cl)cc2)cc1` (configuration not stated), the growth in experiment [1] is 105%; in experiment [2], 95.8%; in [3], 87.5%; in experiment [4], 89.9%; in experiment [5], 101%; in experiment [6], 90.1%. Besides, the growth in [7] is 81.2%; in [8], 97.6%; in [9], 105%.

For the compound `Cc1cnc(NC(=O)C(Cc2ccccc2)NC(=O)c2ccccc2)s1` (configuration not stated), the growth in experiment [1] was 86%; in [2], 70.2%; in experiment [3], 105%; in experiment [4], 84.1%; in [5] it was 74.3%; in experiment [6], 19.1%. Also, the figures for the growth in [7], in experiment [8] and in experiment [9] were 63.9%, 96.9% and 91.9%, respectively.

Consider `Oc1ccc(N=Cc2ccccc2)cc1`, for which the growth in experiment [1] was 88.5%; in experiment [2], 111%; in experiment [3] it was 103%; in experiment [4] it was 115%; in experiment [5] it was 102%; in [6], 51.9%. For the same compound, the results for the growth in experiment [7], in experiment [10] and in [9] were 67.7%, 103% and 113%, respectively.

For `O=C1NC(Cc2c[nH]c3ccccc23)C(=O)N1Cc1ccc(Cl)cc1` (configuration not stated), the growth in experiment [1] was 107%; in experiment [2], 95.5%; in [3] it was 104%; in experiment [4] it was 103%; in experiment [5], 110%; in experiment [6] it was 85.8%. The growth in experiment [7] was 86.7%; in [8] it was 110%; in experiment [9], 96.9%.

For the compound `COc1ccc(NC(=O)CSc2nc3ccc(Cl)cc3c(=O)n2-c2ccccc2C(F)(F)F)c(OC)c1OC`, the growth in experiment [1] is 79.6%; in experiment [2] it was 62%; in experiment [3], 86.6%; in experiment [4], 60.6%; in experiment [5], 82.4%; in experiment [6], -2.83% (active). Further, the figures for the growth in experiment [7], in experiment [10] and in [9] were 32.4%, 72% and 92.9%, respectively.

Take `O=C(CN1CCN(c2cc3c(cc2F)c(=O)c(C(=O)O)cn3C2CC2)CC1)Nc1ccc(C(=O)/C=C/c2ccccc2)cc1`: the growth in experiment [1] was 24%; in [2] it was 57.4%; in experiment [3], 73.7%; in experiment [4] it was 59.4%; in experiment [5] it was 7.12% (active); in experiment [6], 14.9%. The growth is 10.6% in experiment [7], 23.2% in [8] and 108% in experiment [9].

`CCCCCCCC/C=C\CCCCCCCCOc1ccccc1CCOP(=O)(O)OCC[N+](C)(C)C`: the growth in [1] was 90.2%; in experiment [2] it was 95.6%; in experiment [3], 106%; in experiment [4], 42.1%; in experiment [5], 9.07% (active); in experiment [6], 30.3%. The values for the growth in [7], in [8] and in experiment [9] were 39.4%, 82.4% and 58.4%, respectively.

With `Cc1ccc(Cn2c(-c3nonc3N)nc3ccccc32)cc1`, the growth in [1] is 83.3%; in experiment [2], 82.7%; in [3], 86%; in experiment [4], 76.5%; in experiment [5] it was 71.4%; in experiment [6] it was 77.6%. Besides, the growth in experiment [7] was 66.4%; in [8], 92.3%; in [9] it was 80%.

Consider `C[C@]12CC[C@@H]3c4cc(O)c(O)cc4CC[C@H]3[C@@H]1CC[C@@H]2O`, for which the growth is 64.5% in [1]; 97.8% in [2]; 60.6% in experiment [3]; 44.4% in experiment [4]; 29.5% in experiment [5]; 18.1% in [6]. For the same compound, the growth in [7] is -8.58% (active); in experiment [8], 43%; in experiment [9], 115%.

Consider `O=C1Nc2cc(Cl)ccc2Oc2cc(Oc3ccccc3)ccc21`, for which the growth in experiment [1] was 54.8%; in experiment [2], 72.3%; in experiment [3], 76.2%; in experiment [4] it was 64.1%; in [5], 25.1%; in experiment [6], 115%. Moreover, the growth in experiment [7] was 45.1%; in [8], 74.3%; in experiment [9], 45.2%.

In the case of `c1ccc2nc(-c3ccc4ccccc4n3)ccc2c1`, the growth in [1] is 88.5%; in experiment [2], 85.9%; in [3] it was 95.8%; in experiment [4], 82.8%; in experiment [5], 103%; in experiment [6] it was 83%. Further, the growth in [7] was 70%; in experiment [10] it was 102%; in [9], 106%.

Turning to `CCC(=O)Oc1ccc2c(c1)CC[C@@H]1[C@@H]2CC[C@]2(C)C[C@H](OC(=O)CC)C[C@@H]12`, the growth in experiment [1] is 79.1%; in experiment [2], 99.9%; in [3], 92.6%; in experiment [4], 64.1%; in experiment [5], 62.6%; in [6], 62.8%. Moreover, the results for the growth in experiment [7], in [8] and in experiment [9] were 32.1%, 67.9% and 118%, respectively.

As to `Cc1ccc(S(=O)(=O)OC2COCOC2C(OS(=O)(=O)c2ccc(C)cc2)C2OCOCC2OS(=O)(=O)c2ccc(C)cc2)cc1` (configuration not stated), the growth in [1] is 109%; in [2], 95.2%; in experiment [3], 96.3%; in experiment [4], 99.4%; in experiment [5] it was 110%; in [6], 104%. Also, the growth in experiment [7] was 98.3%; in experiment [10] it was 93.6%; in [9] it was 108%.

On to `O=C(c1ccccc1)C(Cl)C(Cl)c1ccccc1` (configuration not stated), for which the growth in experiment [1] was 86.7%; in experiment [2], 7.49% (active); in experiment [3] it was 106%; in experiment [4] it was 110%; in experiment [5], 93.7%; in [6], 75.7%. Besides, the growth in experiment [7] was -83.5% (active); in [8], -17.8% (active); in experiment [9], -40.2% (active).

For `CC1CCc2c(sc(NC(=O)CSc3nnc4ccccn34)c2C(N)=O)C1` (configuration not stated), the growth in experiment [1] was 109%; in experiment [2], 103%; in [3], 121%; in experiment [4], 110%; in [5], 106%; in experiment [6], 97.8%. In addition, the values for the growth in [7], in experiment [8] and in [9] were 108%, 115% and 126%, respectively.

Consider `O=C(Nc1ccc(OCc2nnc(-c3ccc(Cl)cc3)o2)c(F)c1)Nc1ccc(Cl)c(Cl)c1`, for which the growth in experiment [1] was 47.3%; in experiment [2], 78.7%; in experiment [3] it was 54.7%; in experiment [4], 47.5%; in [5] it was 29.2%; in experiment [6] it was 59%. The growth is 40.4% in [7], 90% in experiment [8] and 70.3% in experiment [9].

Take `Cc1ccc2nc(-c3c(CCCO)noc3N)[nH]c(=O)c2c1`: the growth is 130% in [1]; 99.9% in experiment [2]; 89.6% in [3]; 103% in experiment [4]; 108% in experiment [5]; 65.7% in [6]. The growth is 103% in experiment [7], 98.6% in experiment [8] and 121% in [9].

As to `COc1cc(C2CC(c3c(C)[n+]([O-])c4ccccc4[n+]3[O-])=NN2)cc(OC)c1OC` (configuration not stated), the growth was 99.6% in experiment [1]; 100% in [2]; 119% in experiment [3]; 106% in [4]; 112% in experiment [5]; 87.8% in experiment [6]. Further, the growth is 104% in experiment [7], 102% in experiment [8] and 102% in experiment [9].

As for `CC(C(=O)n1cc(-c2ccccc2)c(-c2ccccc2)c1)c1ccccc1` (configuration not stated), the growth was 101% in experiment [1]; 104% in experiment [2]; 110% in experiment [3]; 104% in experiment [5]; 90.5% in [6]; 102% in [7]. For the same compound, the growth in experiment [10] was 88.7%; in [8], 98%; in experiment [9], 122%.

For the compound `CCOC(=O)/C=C\C(=O)NC(N)=O`, the growth in [1] was 102%; in experiment [2] it was 96.9%; in experiment [3], 104%; in experiment [5] it was 110%; in experiment [6], 94.5%; in experiment [7] it was 90.3%. The growth in [10] is 77.8%; in experiment [8], 103%; in [9], 115%.

As for `Cc1cc(C)c2c(=O)[nH]c(SCC(=O)Nc3cccc(S(=O)(=O)N(C)C)c3)nc2n1`, the growth was 104% in experiment [1]; 91.9% in experiment [2]; 122% in experiment [3]; 107% in experiment [5]; 88.3% in [6]; 96.3% in [7]. Besides, the growth in experiment [8] was 93.2%; in experiment [9] it was 90.9%.

`Cc1nc2scc(-c3ccccc3)n2c(=O)c1CCO`: the growth was 99.6% in [1]; 99.9% in [2]; 103% in [3]; 100% in [5]; 84.6% in experiment [6]; 99.1% in experiment [7]. Besides, the growth in experiment [8] was 106%; in experiment [9], 108%.

As to `COC(=O)c1ccc(C)cc1`, the growth in experiment [1] is 97.5%; in [2] it was 106%; in experiment [3], 113%; in [5] it was 106%; in experiment [6], 100%; in experiment [7], 97.5%. Moreover, the growth in experiment [10] is 103%; in experiment [8], 103%; in experiment [9] it was 106%.

Regarding `N#Cc1ncc(-c2ccc(F)c(F)c2F)c(NC2CCCCCC2)n1`, the growth in experiment [1] was 88.1%; in experiment [2], 93.8%; in [3], 85.7%; in [5], 98.9%; in experiment [6], 65.1%; in experiment [7], 72%. Moreover, the growth is 89.3% in experiment [10], 87.1% in experiment [8] and 99.8% in experiment [9].

As for `Nc1nc(N)c2nc(CNc3ccc(C(=O)CC(CCC(=O)O)C(=O)O)cc3)cnc2n1` (configuration not stated), the growth in experiment [1] is 31.4%; in [2] it was 38.2%; in experiment [3], 47.5%; in experiment [5], 19.8%; in experiment [6], -3.77% (active); in experiment [7], -9.57% (active). Besides, the values for the growth in [10], in experiment [8] and in [9] were 2.47% (active), 20.9% and 66%, respectively.

Consider `O=C(CNC(=O)c1cccc2ccccc12)Nc1ccccc1Oc1ccccc1`, for which the growth in experiment [1] was 20.9%; in experiment [2] it was 49.2%; in experiment [3], 41.8%; in experiment [5], -2.87% (active); in experiment [6], -1.24% (active); in experiment [7], -10.5% (active). For the same compound, the results for the growth in experiment [8] and in experiment [9] were 16.3% and -8.22% (active), respectively.

For the compound `COc1cc(Br)c(OC)cc1Br`, the growth in experiment [1] is 78%; in experiment [2], 98.3%; in experiment [3], 89.7%; in [5], 99.3%; in [6] it was 96.9%; in [7], 90.4%. The growth in [10] is 95.6%; in experiment [8] it was 105%; in experiment [9], 109%.

With `CCCCCCCCCCCCNC(=S)N/N=C/c1ccc(Cl)c(Cl)c1`, the growth in [1] is 109%; in experiment [2], 106%; in [3], 112%; in experiment [5], 112%; in experiment [6], 122%; in [7] it was 65.7%. Further, the growth in [10] is 103%; in experiment [8], 106%; in experiment [9], 106%.

Take `C#CCC1(c2ccc(F)c(F)c2)NS(=O)(=O)c2ccccc21` (configuration not stated): the growth is 98.1% in experiment [1]; 103% in [2]; 90.5% in [3]; 108% in experiment [5]; 106% in experiment [6]; 65.5% in experiment [7]. For the same compound, the values for the growth in [10], in experiment [8] and in experiment [9] were 76.9%, 101% and 110%, respectively.

Regarding `Cc1sc(N=Nc2ccc(N(C)C)cc2)[n+]([O-])c1C`, the growth in [1] was 98.4%; in experiment [3], 94.5%; in experiment [4], 106%; in [5], 99.3%; in [6] it was 74.7%; in experiment [7], 98.4%. Also, the figures for the growth in experiment [10], in [8] and in [9] were 100%, 103% and 104%, respectively.
